Among all 370,000 compounds or so, about 2,600 (0.7%) were called active. What follows is part of a selection rich in actives, with near analogues and random picks from the rest. Unmarked numbers belong to inactive results.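 Rule for the calls: active = inhibition above a per-plate cutoff, mean inhibition of test wells between control levels plus 3 SD (cut at about 38% in these data); inactive = the rest.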
target: COUP transcription factor 2 (Homo sapiens) (UniProt P24468); assay: NR2F2 transcriptional activity inhibitors, primary screen, cell-based, luciferase reporter, HEK293T, luminescence (AID 686940); settings: HEK293T NGFI-A luciferase reporter, at 8.6 µM, hits give high values;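 note: cells cotransfected with COUP-TFII expression vector driving the NGFI-A reporter; 0% = median of COUP-TF2 test wells and 100% = reporter-only cells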
Sequence (P24468 whole entry, looked up): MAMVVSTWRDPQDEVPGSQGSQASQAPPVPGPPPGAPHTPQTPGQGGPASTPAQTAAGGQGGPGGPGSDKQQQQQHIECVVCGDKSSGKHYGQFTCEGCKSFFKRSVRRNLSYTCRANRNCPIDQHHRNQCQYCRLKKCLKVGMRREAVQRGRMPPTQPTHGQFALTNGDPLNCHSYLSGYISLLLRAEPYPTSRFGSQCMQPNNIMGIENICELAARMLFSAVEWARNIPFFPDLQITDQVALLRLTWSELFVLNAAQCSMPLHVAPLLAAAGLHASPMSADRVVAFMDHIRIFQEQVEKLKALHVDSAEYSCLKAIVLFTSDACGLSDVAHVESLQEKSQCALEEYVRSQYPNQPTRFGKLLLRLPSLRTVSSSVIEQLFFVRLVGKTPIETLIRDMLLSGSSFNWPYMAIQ

Row | Structure (SMILES) | inhibition
1 | Clc1ccc(-n2c(SC/C=C/c3ccccc3)nnc2-c2ccco2)cc1 | 13.9%
2 | COC(=O)[C@H](C(C)C)N(CCc1cn(Cc2ccccc2)nn1)S(=O)(=O)c1ccc(F)cc1Br | -0.51%
3 | CCCCCCN1CCS(=O)(=O)N(Cc2ccc(C(F)(F)F)cc2)C(C(=O)OC)C1 (stereo not drawn) | 1.89%
4 | CCN(CC)C(=O)CC[C@@H]1CC[C@]2(CCCN(S(=O)(=O)C3CCCCC3)C2)O1 | 10.7%
5 | CC(=O)Nc1ccc(S(=O)(=O)N2CCC(C(=O)NC3CC3)CC2)cc1 | -8.71%
6 | COc1ccc(CN(CCN2CCOCC2)C(=O)c2ccc(C)cc2)cc1OC | -7.96%
7 | Cc1ccc(S(=O)(=O)NCCC(=O)NC2CCN(Cc3ccccc3)CC2)cc1 | 9.92%
8 | C=CCC1(CC=C)CCCN1C(=O)c1cc(COc2ccc(-n3cncn3)cc2)on1 | 53% (active)
9 | O=C(OC12CC3CC(CC(C3)C1)C2)c1ccc(NCc2cc(O)ccc2O)cc1 | 82.7% (active)
10 | COc1cc(/C=C/C(=O)N2CCc3ccccc3C2)cc(OC)c1OC | -52.5%
11 | O=C(Nc1nnc([C@H]2C[C@H](O)[C@@H](CO)O2)s1)c1cccc(Cl)c1 | 7.36%
12 | CCc1cc2c(NC(Cc3ccccc3)C(=O)O)ncnc2s1 (stereo not drawn) | -1.84%
13 | CN(C)CC(=O)N[C@@H]1C[C@@H]2O[C@H](CO)CC[C@@H]2O[C@@H]1CCc1ccc(C#Cc2ccccc2)cc1 | 27.3%
14 | COC(=O)c1cc(S(=O)(=O)N2CCN(c3ccccc3C)CC2)cn1C | 10.7%
15 | c1ccc(Cc2ccc(OCCn3ccnc3)cc2)cc1 | 54.5% (active)
16 | CC(C)CNS(=O)(=O)CC1NCCc2ccccc21 (stereo not drawn) | 10.8%
17 | C=CCN1C(=O)[C@@H](CC(=O)NCCCCc2ccccc2)[C@]2(C(=O)OCC)CCCCC/C=C/12 | -17.9%
18 | N#Cc1ccc(OC[C@@H](O)CN2CCC(C(O)(c3ccccc3)c3ccccc3)CC2)c(F)c1 | -4.45%
19 | C=CCN1C(=O)[C@@H](CC(=O)NCC2CCCCC2)[C@]2(C(=O)OC)CCCCC=C12 | 2.77%
20 | O=C(c1ccccc1)c1ccc(-c2ccccc2C(=O)NC2CCCCN(Cc3ccc(Cl)cc3)C2=O)cc1 (stereo not drawn) | -10.4%
21 | COc1cc(CCC(=O)Nc2ccncc2Cl)cc(OC)c1OC | -12.9%
22 | CC(=O)c1ccccc1OCc1ccc(C(=O)c2ccccc2)cc1 | 23.1%

Row | Structure (SMILES) | inhibition
23 | COc1ccc(CN2C/C(=C/c3ccccc3)N3C(=O)C[C@@H](c4ccccc4)N=C23)c(OC)c1 | 4.08%
24 | COc1ccc(NC(=O)C2Cc3c(-c4cccc(NC(C)=O)c4)ccnc3O2)cc1OC (stereo not drawn) | 45% (active)
25 | O=C(NCCSCc1ccccc1)c1ccc(Cl)c(S(=O)(=O)N2CCOCC2)c1 | 11%
26 | CC[C@@H](C)[C@H](NC(=O)CCc1c(C)c2cc3c4c(oc3c(C)c2oc1=O)CCCC4)C(=O)O | 39.7% (active)
27 | COC(=O)[C@]12C[C@H](CC(=O)NCc3ccccc3)C(=O)N(CCC3=CCCCC3)C1=C[C@H](C(C)C)O[C@@H]2C1CC1 | 2.64%
28 | O=C(Nc1ccccc1Cl)/C(Cl)=C(\Cl)S(=O)c1ccccc1 (stereo not drawn) | 99% (active)
29 | C=CCN1C(=O)[C@H](CC(=O)NCCCN2CCCC2=O)[C@@]2(C(=O)OCC)CCCC=C12 | -4.55%
30 | CC(NC(=O)CCC(=O)N1CCN(S(=O)(=O)c2ccc(Cl)cc2)CC1)c1ccccc1 (stereo not drawn) | -14.9%
31 | CCCCCN1CCCCC(NC(=O)C(C)CCC)C1=O (stereo not drawn) | 4.97%
32 | CN(C)S(=O)(=O)c1cccc(C(=O)N/N=C\c2ccco2)c1 | 2.18%
33 | COC(=O)[C@]12C[C@H](CC(=O)NCc3cccc4ccccc34)C(=O)N(CCc3ccc(OC)c(OC)c3)C1=C[C@H](C1CCCC1)O[C@@H]2C | 13.6%
34 | CCN1/C(=C\c2ccc3ccccc3[n+]2CC)Sc2cc(C)ccc21 | 73% (active)
35 | Cc1ccc(C2=CCN(C)C(=O)N2c2ccc(Cl)cc2)cc1 | -1.56%
36 | NS(=O)(=O)c1ccc(CCNC(=O)CNC(=O)Cc2ccccc2)cc1 | 10.1%
37 | COc1ccc(/C=C2/SC(=O)N(CCCCCC(=O)Nc3ccccc3C(=O)O)C2=S)cc1 | 48% (active)
38 | COc1ccc(OC)c(NC(=O)c2cc(-c3cc(F)ccc3OCC3CCCO3)n[nH]2)c1 (stereo not drawn) | 87% (active)
39 | CCCCc1c(-c2ccc(Cl)cc2)ncn1CCc1ccccc1OC | 11.8%
40 | COc1ccc(-n2c(SCC(=O)NC3CCCC3)nnc2-c2ccncc2)cc1 | 4.6%
41 | Cc1ccc(-c2nc(C3CCCN(S(=O)(=O)c4ccc(Br)s4)C3)no2)cc1 (stereo not drawn) | 2.13%
42 | COC(=O)[C@]12C[C@H](CC(=O)NCCc3ccccc3OC)C(=O)N(Cc3ccco3)C1=C[C@H](C(C)C)O[C@@H]2C1CC1 | 3.03%
43 | Cc1ccc(-n2c(SCC(=O)Nc3ccc(S(=O)(=O)Nc4nccs4)cc3)nnc2-c2cccnc2)cc1 | 8.88%

Reference: PubChem BioAssay AID686940 (The Scripps Research Institute Molecular Screening Center, 2013)
